Unmarked numbers belong to inactive results. Results filed as inconclusive are left out. Calls of active or inactive are those of the source. Unless noted, calls follow the shape of the dose curve; as a rule, active = well fitted curve in the direction sought with a large enough effect in the repeat runs; inconclusive = weak or mixed curves; inactive = no such curve, though single readings can be large; an effect the other way counts as inactive or inconclusive.

Assay [1] is described as follows: qHTS assay to identify small molecule agonists of H2AX (AID 1224845; active = well fitted activation curve with a large enough effect in the signal ratio in the repeat runs, not every such curve was filed as active; the % refers to the signal ratio; also: potency is read from the fitted curve at half-maximal effect). In a few lines:
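Phospho-H2AX Ser139 measured by HTRF (ex 320 nm; em 665 and 620 nm) after 24 hr antibody incubation. Compounds, 15 concentrations, 0.76% DMSO, were applied to CHO-K1 cells for 3hr at 37C before lysis.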
(In general: qHTS replaces the single test concentration by a dilution series.)

Assay [2] can be described thus: qHTS assay to identify small molecule agonists of H2AX - cell viability counter screen (AID 1224847; calls by dose curve; also: nearly all actives have a fitted effect of over 30% in size; also: potency is read from the fitted curve at half-maximal effect). The essentials: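 Quantitative HTS viability measurement: CHO-K1 wild-type cells in serum (10% FBS) medium, short 3 hr drug exposure at 37C with 0.76% DMSO, CellTiter-Glo luminescent detection.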
The nature of assay [3]: qHTS assay to identify small molecule antagonists of the estrogen related receptor (ERR) signaling pathway from Tox21 library (AID 1224848). Also: nearly all actives have a fitted effect of over 50% in size. Also: potency is read from the fitted curve at half-maximal effect. The essentials:
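ERR cell line, 2,000 cells/well. 6 h settle, then compound (DMSO) added; 18 h at 37 C; ONE-Glo luminescence after 30 min RT.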

Assay [4] in a line: qHTS assay to identify small molecule agonists of the estrogen related receptor (ERR) signaling pathway from Tox21 library (AID 1224849; calls by dose curve; also: % is scaled to controls: 0 for no effect and ±100 for the full control effect; nearly all actives have a fitted effect of over 15% in size). Conditions: ERR reporter cell line, ONE-Glo luciferase, 18 h; at 92.4 µM (top of the series) unless noted. In a few lines: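 Luminescent agonist read-out (One-Glo, 30-minute room-temperature incubation) following 18-hour compound treatment at 37 C of the ERR cell line, which had been plated 6 hours before dosing.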

Assay [5] in a line: qHTS RealTime-Glo MT Cell Viability Assay in HepG2 cells - 24 hour (AID 1224867). Also: nearly all actives have a fitted effect of over 50% in size. Also: potency is read from the fitted curve at half-maximal effect. In a few lines: (§1)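 Cells + NanoLuc/prosubstrate dispensed (600 cells/well) → 5 h at 37 C/5% CO2 → compounds in DMSO transferred → 40 h incubation at 37 C, luminescence read at 0, 8, 16, 24, 32, 40 h.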
Assay [6] can be described thus: qHTS RealTime-Glo MT Cell Viability Assay in HEK293 cells - 32 hour (AID 1224868). Also: nearly all actives have a fitted effect of over 50% in size. Also: potency is read from the fitted curve at half-maximal effect. In a few lines: (§2)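 Tox21 10K qHTS, HEK293, 600 cells/well, RealTime-Glo reagent co-dispensed with cells; 5 h preincubation, compound by pintool, 37 C, luminescence at 0–40 h.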
The nature of assay [7]: A CellTox Green Cytotoxicity Assay to monitor cytotoxicity in HEK293 cells - 40 hour (AID 1224871). Also: nearly all actives have a fitted effect of over 45% in size. Also: potency is read from the fitted curve at half-maximal effect. In a few lines: (§3)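 Fluorescence from a DNA-binding dye excluded by viable cells was measured repeatedly in the same HEK293 wells (600 cells/well) during continuous compound exposure at 37 C. Each assay gives one read point: 0, 8, 16, 24, 32 or 40 h.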
Assay [8] can be described thus: qHTS RealTime-Glo MT Cell Viability Assay in HEK293 cells - 16 hour (AID 1224872). Also: nearly all actives have a fitted effect of over 50% in size. Also: potency is read from the fitted curve at half-maximal effect. The essentials:
as §2

The nature of assay [9]: qHTS RealTime-Glo MT Cell Viability Assay in HepG2 cells - 8 hour (AID 1224873). Also: nearly all actives have a fitted effect of over 55% in size. Also: potency is read from the fitted curve at half-maximal effect. In a few lines: (§4)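 Real-time viability: cells seeded at 600 per well together with NanoLuc and cell-permeant prosubstrate, compounds added after 5 h incubation. Luminescence tracked at 0, 8, 16, 24, 32 and 40 h of exposure.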
Assay [10] in a line: qHTS RealTime-Glo MT Cell Viability Assay in HEK293 cells - 40 hour (AID 1224874). Conditions: RealTime-Glo luminescence; max response: stronger effect = lower value. In a few lines: (§5)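 Luminescence, which tracks viable cell number through reduction of the prosubstrate to a NanoLuc substrate, was read over continuous 37 C culture. Cells (600/well) were premixed with reagent and rested 5 h before 23 nL of compound in DMSO was pinned.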

A short description of assay [11]: A CellTox Green Cytotoxicity Assay to monitor cytotoxicity in HEK293 cells - 24 hour (AID 1224875). Also: nearly all actives have a fitted effect of over 45% in size. Also: potency is read from the fitted curve at half-maximal effect. As to activity change: % is scaled to controls: 0 for no effect and ±100 for the full control effect. The essentials: as §3
Assay [12] can be described thus: A CellTox Green Cytotoxicity Assay to monitor cytotoxicity in HepG2 cells - 16 hour (AID 1224876). Also: nearly all actives have a fitted effect of over 45% in size. Also: potency is read from the fitted curve at half-maximal effect. In a few lines: (§6)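 Real-time cytotoxicity: fluorescence of a cell-impermeant cyanine dye binding DNA of dead HepG2 cells, measured repeatedly (0–40 h) during compound exposure at 37 C. Cells seeded 600/well with reagent, dosed after 5 h.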
Assay [13] is described as follows: qHTS RealTime-Glo MT Cell Viability Assay in HepG2 cells - 32 hour (AID 1224877). Also: nearly all actives have a fitted effect of over 55% in size. Also: potency is read from the fitted curve at half-maximal effect. In a few lines:
as §1

The nature of assay [14]: A CellTox Green Cytotoxicity Assay to monitor cytotoxicity in HepG2 cells - 24 hour (AID 1224878). Also: nearly all actives have a fitted effect of over 45% in size. Also: potency is read from the fitted curve at half-maximal effect. As to Cytotoxicity: % is scaled to controls: 0 for no effect and ±100 for the full control effect. The essentials: as §6
The nature of assay [15]: A CellTox Green Cytotoxicity Assay to monitor cytotoxicity in HepG2 cells - 40 hour (AID 1224879). Also: nearly all actives have a fitted effect of over 40% in size. Also: potency is read from the fitted curve at half-maximal effect. In a few lines:
as §6

A short description of assay [16]: qHTS RealTime-Glo MT Cell Viability Assay in HEK293 cells - 0 hour (AID 1224880). The essentials: as §5
Assay [17] can be described thus: A CellTox Green Cytotoxicity Assay to monitor cytotoxicity in HEK293 cells - 0 hour (AID 1224869). In a few lines: as §3
Assay [18] can be described thus: qHTS assay to identify small molecule agonists of the hypoxia (HIF-1) signaling pathway - cell viability counter screen (AID 1224844; calls by dose curve). The essentials:
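Cytotoxicity measured by CellTiter-Glo ATP luminescence in the wells also read for beta-lactamase signal. Cells were HRE-bla ME-180 (2,000/well, 0.5% dialyzed FBS), exposed to compounds for 17 h at 37C.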

The nature of assay [19]: qHTS RealTime-Glo MT Cell Viability Assay in HepG2 cells - 40 hour (AID 1224870). In a few lines: as §4
Assay [20] can be described thus: qHTS assay to identify small molecule agonists of the hypoxia (HIF-1) signaling pathway (AID 1224846; active = well fitted activation curve with a large enough effect in the signal ratio in the repeat runs, not every such curve was filed as active; the % refers to the signal ratio; also: % is scaled to controls: 0 for no effect and ±100 for the full control effect). The essentials:
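Compounds added to ME-180 cells carrying hypoxia-response-element beta-lactamase reporter (0.5% dialyzed FBS, 5 h preplating), 17 h at 37C; agonist activity detected by CCF4-AM B/G FRET read-out.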

For `ClC1=C(Cl)[C@]2(Cl)[C@@H]3[C@@H]4C[C@@H]([C@H]5O[C@@H]45)[C@@H]3[C@@]1(Cl)C2(Cl)Cl`, the Potency in [1] is 17.9 µM (active); in assay [2], 50.5 µM (active); in assay [3] it was 43.3 µM (active); in [5], 43.6 µM (active); in assay [6], 21.9 µM (active); in [7], 51.9 µM (active). Also, the Potency in assay [8] was 21.9 µM (active); in assay [9], 43.6 µM (active); in assay [10], 44.9 µM (active); in assay [11], 49 µM (active); in [12], 54.9 µM (active); in [13] it was 49 µM (active). The Potency in [14] and in [15] was 49 µM (active) in each case. In assay [4], the activity change, positive = activation was -52.1%. Besides, in assay [16], the Potency entry was “inactive”.

As to `N#CC(Cl)Cl`, the Potency result in [1], in [2], in [5], in assay [17], in assay [11] and in [12] was “inactive” throughout. Moreover, the Potency result in [13], in assay [14] and in assay [16] was “inactive” in each case. In addition, the activity change, positive = activation in assay [4] was -30.9%. The Potency in [15] was 1.2 µM (active).

With `CC1(C)C(/C=C(\Cl)C(F)(F)F)C1C(=O)OC(C#N)c1cccc(Oc2ccccc2)c1` (stereo not given), the Potency result in assay [18], in assay [2], in assay [5], in assay [19], in assay [7] and in [9] was “inactive” in each case. The Potency result in assay [11], in assay [12], in [13], in [14], in [15] and in assay [16] was “inactive” in each case.

Consider `CCc1nn(C)c(C(=O)NCc2ccc(C(C)(C)C)cc2)c1Cl`, for which the Potency entry in assay [1], in assay [17], in assay [19], in assay [9], in [11] and in assay [12] was “inactive” in each case. Moreover, the Potency result in [13], in assay [14], in assay [15] and in assay [16] was “inactive” each time. Further, the Potency in assay [2] was 56.6 µM (active); in [3], 0.0486 µM (active); in [6] it was 0.0347 µM (active); in assay [8], 0.0871 µM (active); in assay [10] it was 0.0977 µM (active). Further, the activity change, positive = activation in [4] was -58.3%.

For `CC(C)(COCC1CO1)COCC1CO1` (stereo not given), the Potency entry in assay [1], in [2], in assay [3], in assay [5], in [6] and in assay [17] was “inactive” each time. Moreover, the Potency result in assay [19], in assay [7], in [8], in [9], in [11] and in assay [13] was “inactive” in each case. Besides, the Potency entry in assay [14], in assay [15] and in assay [16] was “inactive” each time. The call in [20] was inactive. In [4], the activity change, positive = activation is -8.81%.

Consider `Cc1cc(C(F)(C(F)(F)F)C(F)(F)F)ccc1NC(=O)c1cccc(I)c1C(=O)NC(C)(C)CS(C)(=O)=O`, for which the Potency result in [1], in [2], in [5], in assay [17], in [19] and in [7] was “inactive” each time. Moreover, the Potency result in [8], in assay [11], in [12], in [13], in assay [14] and in assay [15] was “inactive” throughout. Besides, the Potency entry in assay [16] was “inactive”. Besides, in assay [20], the call was inactive. Further, the activity change, positive = activation in [4] was -22.4% [at 42.5 µM].

Turning to `O=c1[nH]c2ccccc2n1CCCN1CCC(n2c(=O)[nH]c3cc(Cl)ccc32)CC1`, the Potency result in assay [18], in [19], in assay [7], in assay [9], in assay [11] and in assay [12] was “inactive” in each case. Besides, the Potency result in assay [13] and in assay [16] was “inactive” throughout. Also, the Potency is 10.7 µM (active) in assay [6]; 9.52 µM (active) in assay [8]; 10.7 µM (active) in assay [10]; 21.3 µM (active) in [14]; 23.9 µM (active) in assay [15].

(Values after PubChem BioAssay (Tox21).)
